{
  "source": "PubChem BioAssay (NCATS)",
  "key": {"[1]": {"assay": "qHTS Assay for Lipid Storage Modulators (AID 1519; calls by dose curve)", "settings": "Drosophila S3 cells, BODIPY lipid droplet/cell ratio, laser cytometry, cells loaded with oleic acid", "method_in_brief": "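Cells seeded at 5,000 per well were treated with compounds over a concentration series and loaded with oleic acid (400 uM, as added). Lipid droplet fluorescence (488 nm excitation, 500-530 nm channel) was read by laser-scanning cytometry and normalized to 20 uM Triacsin C.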"}, "[2]": {"target": "DNA repair nuclease/redox regulator APEX1 (Homo sapiens) (UniProt P27695)", "sequence (P27695 whole entry, looked up)": "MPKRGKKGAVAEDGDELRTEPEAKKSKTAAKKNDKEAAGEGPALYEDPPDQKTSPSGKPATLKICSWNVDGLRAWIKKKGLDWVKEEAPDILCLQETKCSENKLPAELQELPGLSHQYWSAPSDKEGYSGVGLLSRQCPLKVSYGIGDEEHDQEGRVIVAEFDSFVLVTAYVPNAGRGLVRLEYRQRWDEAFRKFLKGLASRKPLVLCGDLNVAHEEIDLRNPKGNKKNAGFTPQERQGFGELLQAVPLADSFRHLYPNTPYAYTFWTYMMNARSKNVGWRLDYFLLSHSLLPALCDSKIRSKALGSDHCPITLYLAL", "assay": "qHTS Validation Assay for Inhibitors of the Human Apurinic/apyrimidinic Endonuclease 1 (APE1) (AID 1705;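 further: TAMRA fluorescence gain over two minutes as APE1 cuts a quenched THF abasic duplex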)", "settings": "purified APE1 endonuclease activity, fluorescence, titration; series mostly up to 57.1 µM", "method_in_brief": "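Human APE1 was preincubated with compound for 15 min at room temperature, then 50 nM (final) THF-abasic double-stranded DNA substrate bearing 5'-TAMRA and 3'-BHQ-2 was added. Incision-driven fluorescence rise (ex 525/em 598 nm) was read kinetically.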"}, "[3]": {"assay": "Counterscreen for APE1 Inhibitors: Fluorescent Dye Displacement Validation Assay (AID 1707)", "settings": "fluorescent dye displacement from DNA; series mostly up to 57.1 µM", "method_in_brief": "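Compounds are scored by their ability to displace Thiazole Orange (250 nM) from a 50 nM TAMRA-tagged duplex bearing a tetrahydrofuran abasic site. Buffer is 50 mM Tris-HCl pH7.5, 50mM NaCl, 2 mM MgCl2, 0.01% Tween-20.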"}, "[4]": {"target": "Endonuclease 4 (Escherichia coli (strain K12)) (UniProt P0A6C1)", "assay": "Counterscreen for APE1 Inhibitors: qHTS Validation Assay for Inhibitors of Endonuclease IV (AID 1708)", "settings": "E. coli endonuclease IV, DNA cleavage fluorescence; series mostly up to 57.1 µM", "method_in_brief": "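Cleavage of a quenched abasic-site DNA duplex (50 nM, 5'-TAMRA, 3'-BHQ-2) by 2 nM enzyme is followed as fluorescence increase. Compounds are preincubated with enzyme 15 min at room temperature before substrate addition.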"}, "[5]": {"target": "ATP-dependent DNA helicase Q1 (Homo sapiens) (UniProt P46063)", "sequence (P46063 whole entry, looked up)": "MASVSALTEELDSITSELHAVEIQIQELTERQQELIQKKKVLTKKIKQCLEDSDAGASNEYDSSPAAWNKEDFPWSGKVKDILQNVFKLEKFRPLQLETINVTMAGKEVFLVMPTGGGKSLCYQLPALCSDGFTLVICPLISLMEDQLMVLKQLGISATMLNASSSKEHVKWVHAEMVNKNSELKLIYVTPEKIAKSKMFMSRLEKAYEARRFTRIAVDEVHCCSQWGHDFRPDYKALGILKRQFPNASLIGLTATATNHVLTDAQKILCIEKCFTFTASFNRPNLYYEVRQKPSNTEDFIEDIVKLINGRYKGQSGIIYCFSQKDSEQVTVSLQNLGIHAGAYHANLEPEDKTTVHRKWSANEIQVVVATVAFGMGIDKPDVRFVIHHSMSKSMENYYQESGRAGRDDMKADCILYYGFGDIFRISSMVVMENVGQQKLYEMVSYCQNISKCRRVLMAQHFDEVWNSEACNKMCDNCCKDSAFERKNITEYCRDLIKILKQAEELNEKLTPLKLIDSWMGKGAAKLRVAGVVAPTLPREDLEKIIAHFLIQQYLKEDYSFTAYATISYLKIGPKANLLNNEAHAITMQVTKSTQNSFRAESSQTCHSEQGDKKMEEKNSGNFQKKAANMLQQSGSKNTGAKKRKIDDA", "assay": "qHTS Validation Assay for Inhibitors of RecQ-Like Dna Helicase 1 (RECQ1) (AID 2353)", "settings": "recombinant RECQ1 helicase DNA unwinding assay; series mostly up to 25.6 µM", "method_in_brief": "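50 nM RECQ1T1 preincubated 15 min with compound in Tris pH 8.0 buffer with MgCl2, DTT, Tween-20 and 2.5 ug/ml poly(dI-dC); started with 200 nM TAMRA/BHQ-2 forked duplex and 2 mM ATP. Unwinding read as fluorescence (525/598 nm), two reads 2 h apart.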"}, "[6]": {"target": "RecQ-like DNA helicase BLM (Homo sapiens) (UniProt P54132)", "sequence (P54132 whole entry, looked up)": "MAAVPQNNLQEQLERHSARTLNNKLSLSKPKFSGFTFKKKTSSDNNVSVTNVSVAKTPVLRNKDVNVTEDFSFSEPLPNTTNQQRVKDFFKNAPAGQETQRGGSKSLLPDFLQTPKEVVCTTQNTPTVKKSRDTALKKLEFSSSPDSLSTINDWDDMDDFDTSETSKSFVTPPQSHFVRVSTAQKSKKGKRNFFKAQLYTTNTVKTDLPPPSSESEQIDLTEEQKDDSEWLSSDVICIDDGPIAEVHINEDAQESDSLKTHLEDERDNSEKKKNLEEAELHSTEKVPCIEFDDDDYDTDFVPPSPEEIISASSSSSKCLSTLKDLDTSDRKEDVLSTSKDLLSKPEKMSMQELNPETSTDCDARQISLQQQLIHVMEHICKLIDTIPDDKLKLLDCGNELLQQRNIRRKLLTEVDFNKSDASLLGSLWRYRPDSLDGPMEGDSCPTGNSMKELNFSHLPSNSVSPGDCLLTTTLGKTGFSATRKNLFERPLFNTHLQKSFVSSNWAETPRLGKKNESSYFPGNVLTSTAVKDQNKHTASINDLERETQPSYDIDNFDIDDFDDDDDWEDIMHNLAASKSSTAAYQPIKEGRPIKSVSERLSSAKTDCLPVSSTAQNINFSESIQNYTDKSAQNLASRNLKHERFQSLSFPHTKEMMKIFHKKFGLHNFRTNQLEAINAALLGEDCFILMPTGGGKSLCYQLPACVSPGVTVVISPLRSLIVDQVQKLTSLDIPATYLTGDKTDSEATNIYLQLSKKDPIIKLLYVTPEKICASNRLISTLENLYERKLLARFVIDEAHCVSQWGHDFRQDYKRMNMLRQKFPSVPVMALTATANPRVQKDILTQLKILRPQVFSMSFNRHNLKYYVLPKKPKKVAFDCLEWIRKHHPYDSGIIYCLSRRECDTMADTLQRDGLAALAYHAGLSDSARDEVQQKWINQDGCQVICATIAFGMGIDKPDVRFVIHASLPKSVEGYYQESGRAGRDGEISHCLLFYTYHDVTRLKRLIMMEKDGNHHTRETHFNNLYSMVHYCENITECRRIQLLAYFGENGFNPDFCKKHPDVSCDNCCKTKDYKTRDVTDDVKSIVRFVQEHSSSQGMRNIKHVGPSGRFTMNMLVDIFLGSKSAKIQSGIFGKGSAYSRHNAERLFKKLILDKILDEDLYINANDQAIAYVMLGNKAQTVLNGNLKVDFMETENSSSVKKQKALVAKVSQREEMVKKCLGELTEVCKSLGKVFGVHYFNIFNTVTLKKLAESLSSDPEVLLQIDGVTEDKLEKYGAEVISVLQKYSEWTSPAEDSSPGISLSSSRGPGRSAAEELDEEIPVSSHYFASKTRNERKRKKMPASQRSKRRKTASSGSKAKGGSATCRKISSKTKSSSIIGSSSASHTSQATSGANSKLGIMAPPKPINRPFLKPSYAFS", "assay": "qHTS Validation Assay for Inhibitors of Bloom's syndrome helicase (BLM) (AID 2364)", "settings": "BLM helicase DNA unwinding, fluorescence, in vitro; series mostly up to 57.1 µM", "method_in_brief": "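50 nM BLM preincubated 15 min at room temperature with compound in pH 8.0 Tris buffer containing 2.5 ug/ml poly(dI-dC); started with 200 nM TAMRA/BHQ-2 forked duplex and 2 mM ATP (final). Unwinding read as TAMRA fluorescence increase, two reads 2 h apart.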"}, "[7]": {"target": "Alpha-galactosidase A (Homo sapiens) (UniProt P06280)", "sequence (P06280 whole entry, looked up)": "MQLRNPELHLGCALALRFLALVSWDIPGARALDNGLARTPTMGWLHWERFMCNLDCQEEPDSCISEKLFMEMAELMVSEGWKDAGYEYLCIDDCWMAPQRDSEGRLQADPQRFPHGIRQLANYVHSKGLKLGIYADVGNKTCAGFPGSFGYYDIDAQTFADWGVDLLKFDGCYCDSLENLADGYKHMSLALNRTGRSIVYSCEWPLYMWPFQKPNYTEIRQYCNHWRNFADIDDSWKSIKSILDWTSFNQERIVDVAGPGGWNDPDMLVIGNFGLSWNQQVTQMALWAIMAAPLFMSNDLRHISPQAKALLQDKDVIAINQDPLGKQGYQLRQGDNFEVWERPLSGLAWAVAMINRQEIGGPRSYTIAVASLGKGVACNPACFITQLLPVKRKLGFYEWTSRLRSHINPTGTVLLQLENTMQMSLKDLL", "assay": "Counterscreen for Glucocerebrosidase Inhibitors: qHTS Assay for Human alpha-Galactosidase at pH 4.5 (AID 992)", "settings": "purified enzyme, fluorogenic substrate; series mostly up to 76.9 µM", "method_in_brief": "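Quantitative HTS: compounds tested from 0.7 nM up to 77 uM against 2 nM enzyme with 80 uM 4-MU alpha-D-galactopyranoside. The 20 min room-temperature reaction is stopped with 1M NaOH/1M glycine, pH 10.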"}, "[8]": {"target": "alpha-glucosidase (Oryza sativa, rice) (UniProt Q653V4)", "assay": "Counterscreen for Glucocerebrosidase Inhibitors: qHTS Assay for Rice alpha-Glucosidase at pH 5.0 (AID 997)", "settings": "rice alpha-glucosidase enzyme activity; series mostly up to 76.9 µM", "method_in_brief": "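Rice alpha-glucosidase (4 nM final) with 400 uM 4-methylumbelliferyl-alpha-D-glucopyranoside in citrate buffer pH 5.0, 20 min at room temperature, stopped at pH 10; fluorescence 365/440 nm, compounds 0.7 nM–77 uM, AC50 from Hill fits.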"}, "[9]": {"assay": "Validation of Assay for Modulators of Lamin A Splicing (AID 1459; active means well fitted curve in the direction sought with a large enough effect in the signal ratio; the % refers to the signal ratio;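 further: cells exposed to compound for two days before reading; ratio rise marks activators and ratio drop marks inhibitors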)", "settings": "Lamin A splicing dual RFP/GFP fluorescence reporter; series mostly up to 9.22 µM", "method_in_brief": "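S3 HeLa cells stably expressing a lamin A-EGFP splicing minigene and DsRed2 were seeded at 600 cells/well in Opti-MEM with 2% FBS, pin-dosed, and incubated 48 hrs at 37 °C, 5% CO2. Laser-scanning cytometry (488 nm) gave GFP/RFP total intensity ratio.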"}, "[10]": {"assay": "qHTS for differential inhibitors of proliferation of Plasmodium falciparum line GB4 (AID 1816)", "settings": "series mostly up to 28.7 µM"}, "[11]": {"assay": "qHTS for differential inhibitors of proliferation of Plasmodium falciparum line 3D7 (AID 1876);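 further: parasite growth measured after three days of culture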", "settings": "P. falciparum 3D7 proliferation inhibition; series mostly up to 28.7 µM"}, "[12]": {"assay": "qHTS for differential inhibitors of proliferation of Plasmodium falciparum line D10 (AID 1877);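 further: parasites grown with compound for 72 h before DNA staining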", "settings": "series mostly up to 28.7 µM"}, "[13]": {"assay": "qHTS for differential inhibitors of proliferation of Plasmodium falciparum line Dd2 (AID 1882); further: nearly all actives have a fitted effect of over 65% in size", "settings": "series mostly up to 28.7 µM", "method_in_brief": "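SYBR Green I DNA fluorescence read-out, ex 485/em 535 nm. Signals were normalized to 0.29 uM artemisinin and DMSO wells, then corrected using vehicle-only plates flanking each stack. Parasite growth ran 72 h in erythrocytes before lysis.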"}, "[14]": {"assay": "qHTS for differential inhibitors of proliferation of Plasmodium falciparum line W2 (AID 1883);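 further: potency means the concentration at half of the fitted maximal effect; parasites grown with compound for 72 h before lysis and staining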", "settings": "Plasmodium falciparum W2 proliferation inhibition"}, "[15]": {"assay": "qHTS for differential inhibitors of proliferation of Plasmodium falciparum line HB3 (AID 1886)", "settings": "series mostly up to 28.7 µM"}, "[16]": {"assay": "Cytometric Cell-Based qHTS for Inhibitors of the mTORC1 Signaling Pathway in MEF (Tsc2-/-, p53-/-) Cells (AID 2660);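 further: percent of cells above a phospho-rpS6 to PI ratio cutoff in each well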", "settings": "mTORC1 pathway cytometry; series mostly up to 38.3 µM", "method_in_brief": "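Immunofluorescence qHTS of rpS6 Ser235/236 phosphorylation: MEFs (Tsc2-/-, p53-/-) treated 24 h, 37 C, in DMEM + 10% FBS. Alexa-488 signal normalized to PI count, referenced to rapamycin (7.5 nM) and DMSO; PI cell number recorded for viability.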"}, "[17]": {"assay": "High Content Imaging Cell-Based qHTS for Inhibitors of the mTORC1 Signaling Pathway in MEF (Tsc2-/-, p53-/-) Cells (AID 2666)", "settings": "at 38.3 µM (top of the series)", "method_in_brief": "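Phospho-rpS6 (Ser235/236) immunofluorescence, normalized and scored as % positive cells using rapamycin and DMSO controls, was read in empty-vector Tsc2-/-, p53-/- MEFs after 24 h compound exposure at 37 C; propidium iodide counted cells.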"}, "[18]": {"assay": "High Content Imaging Cell-Based qHTS for Inhibitors of the mTORC1 Signaling Pathway in MEF Cells (AID 2667)", "settings": "series mostly up to 38.3 µM", "method_in_brief": "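WT MEFs (Tsc2-/-, p53-/- re-expressing Tsc2), in DMEM + 10% FBS, were treated with compound for 24 h at 37 C. Cells were then fixed and stained for phospho-rpS6 Ser235/236 with propidium iodide as cell count. Values are % positive cells, with thresholds set against rapamycin-treated cells.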"}, "[19]": {"assay": "Validation screen for small molecules that induce DNA re-replication in MCF 10A normal breast cells (AID 463097); further: nearly all actives have a fitted effect of over 60% in size", "settings": "MCF 10A cells, DNA re-replication phenotype imaging; series mostly up to 46.1 µM", "method_in_brief": "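Readout: Hoechst nuclear fluorescence intensity, 405 ex / 500-530 em, by scanning plate imager; re-replication scored as increase in nuclei with elevated DNA content. Cells exposed to compound 48 hr, 37 C, 5% CO2 beforehand.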"}, "[20]": {"target": "Ubiquitin carboxyl-terminal hydrolase 2 (Homo sapiens) (UniProt O75604)", "sequence (O75604 whole entry, looked up)": "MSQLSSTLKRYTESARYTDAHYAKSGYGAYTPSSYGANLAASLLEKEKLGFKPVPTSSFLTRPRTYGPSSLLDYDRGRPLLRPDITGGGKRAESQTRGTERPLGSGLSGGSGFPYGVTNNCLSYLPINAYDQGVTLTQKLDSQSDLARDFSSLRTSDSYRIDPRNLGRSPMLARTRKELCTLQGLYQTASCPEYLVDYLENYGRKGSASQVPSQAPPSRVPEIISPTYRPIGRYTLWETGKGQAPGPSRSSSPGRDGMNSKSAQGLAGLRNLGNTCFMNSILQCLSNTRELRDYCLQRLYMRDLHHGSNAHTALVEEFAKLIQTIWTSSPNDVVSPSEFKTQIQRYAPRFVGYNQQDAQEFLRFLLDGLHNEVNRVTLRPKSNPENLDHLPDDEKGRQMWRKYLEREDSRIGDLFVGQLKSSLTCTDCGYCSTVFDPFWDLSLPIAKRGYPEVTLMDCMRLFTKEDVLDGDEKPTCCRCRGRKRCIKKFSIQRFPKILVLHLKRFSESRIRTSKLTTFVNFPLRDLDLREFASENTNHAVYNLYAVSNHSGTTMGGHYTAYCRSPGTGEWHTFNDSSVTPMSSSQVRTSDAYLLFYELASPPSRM", "assay": "qHTS Validation Assay for Inhibitors of Ubiquitin-specific Protease USP2a Using CHOP2 as the Reporter (AID 463106)", "settings": "USP2a cleavage of CHOP2 reporter, enzymatic; series mostly up to 38.3 µM", "method_in_brief": "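USP2 core (10 nM final) was preincubated with compound 30 min at RT in pH 8.0 Tris/CaCl2/beta-ME/CHAPS buffer. Ub-CHOP2 and reporter substrate (25 nM final each) were then added, with fluorescence (Ex 485/Em 531) read after 60 min. Data were normalized to NEM full inhibition and fitted to concentration-response curves.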"}, "[21]": {"settings": "measured here: cell count channel max response"}, "[22]": {"settings": "measured here: lipid channel max response"}},
  "note": "Records with an inconclusive call do not appear. Entries that show only a call come without a potency. Calls of active or inactive are those of the source. Unless noted, the call rests on the fitted dose curve; in most records, active means well fitted curve in the direction sought with a large enough effect; inconclusive means small, poorly fitted or top-dose-only effect, or another doubt; inactive means no such curve, though single readings can be large; an effect the other way counts as inactive or inconclusive.",
  "data": [
    {"smiles": "CC[C@@]1(O)C(=O)OCc2c1cc1n(c2=O)Cc2cc3cc(O)ccc3nc2-1", "values": [
      {"measurement": "activity change, negative = inhibition", "setting": "[1]; at 57.5 µM (top of the series)", "value": "-14.2% (inactive)"},
      {"measurement": "max response", "setting": "[1]; [21]", "value": -6.87, "unit": "%"},
      {"measurement": "max response", "setting": "[1]; [22]", "value": -17.5, "unit": "%"}
    ]},
    {"smiles": "Cc1coc2c1C(=O)C(=O)c1c-2ccc2c1CCCC2(C)C", "values": [
      {"measurement": "activity change, negative = inhibition", "setting": "[1]; at 57.5 µM (top of the series)", "value": "6.48% (inactive)"},
      {"measurement": "max response", "setting": "[1]; [21]", "value": 16.1, "unit": "%"},
      {"measurement": "max response", "setting": "[1]; [22]", "value": 23.2, "unit": "%"}
    ]},
    {"smiles": "Nc1ccc(S(=O)(=O)Nc2ncccn2)cc1", "values": [
      {"measurement": "activity change, negative = inhibition", "setting": "[1]; at 25.7 µM (top of the series)", "value": "0.373% (inactive)"},
      {"measurement": "max response", "setting": "[1]; [21]", "value": -6.66, "unit": "%"},
      {"measurement": "max response", "setting": "[1]; [22]", "value": -7.25, "unit": "%"}
    ]},
    {"smiles": "CC[C@H](CO)Nc1nc(NCc2ccccc2)c2ncn(C(C)C)c2n1", "values": [
      {"measurement": "activity change, negative = inhibition", "setting": "[1]; at 57.5 µM (top of the series)", "value": "2.75% (inactive)"},
      {"measurement": "max response", "setting": "[1]; [21]", "value": 73, "unit": "%"},
      {"measurement": "max response", "setting": "[1]; [22]", "value": 78.1, "unit": "%"},
      {"measurement": "outcome", "setting": "[2]", "value": "inactive"},
      {"measurement": "outcome", "setting": "[3]", "value": "inactive"},
      {"measurement": "outcome", "setting": "[4]", "value": "inactive"},
      {"measurement": "outcome", "setting": "[5]", "value": "inactive"},
      {"measurement": "outcome", "setting": "[6]", "value": "inactive"}
    ]},
    {"smiles": "O=c1c2ccccc2nc2n1CCc1c-2[nH]c2ccccc12", "values": [
      {"measurement": "outcome", "setting": "[7]", "value": "inactive"},
      {"measurement": "outcome", "setting": "[8]", "value": "inactive"},
      {"measurement": "outcome", "setting": "[9]", "value": "inactive"},
      {"measurement": "activity change, negative = inhibition", "setting": "[1]; at 57.5 µM (top of the series)", "value": "1.95% (inactive)"},
      {"measurement": "max response", "setting": "[1]; [21]", "value": 45, "unit": "%"},
      {"measurement": "max response", "setting": "[1]; [22]", "value": 50, "unit": "%"},
      {"measurement": "outcome", "setting": "[2]", "value": "inactive"},
      {"measurement": "outcome", "setting": "[3]", "value": "inactive"},
      {"measurement": "outcome", "setting": "[4]", "value": "inactive"},
      {"measurement": "outcome", "setting": "[10]", "value": "inactive"},
      {"measurement": "outcome", "setting": "[11]", "value": "inactive"},
      {"measurement": "outcome", "setting": "[12]", "value": "inactive"},
      {"measurement": "outcome", "setting": "[13]", "value": "inactive"},
      {"measurement": "Potency", "setting": "[14]", "value": "12.6 µM (active)"},
      {"measurement": "outcome", "setting": "[15]", "value": "inactive"},
      {"measurement": "outcome", "setting": "[5]", "value": "inactive"},
      {"measurement": "outcome", "setting": "[16]", "value": "inactive"},
      {"measurement": "outcome", "setting": "[17]", "value": "inactive"},
      {"measurement": "outcome", "setting": "[18]", "value": "inactive"},
      {"measurement": "outcome", "setting": "[19]", "value": "inactive"},
      {"measurement": "outcome", "setting": "[20]", "value": "inactive"}
    ]},
    {"smiles": "C[C@H]1C[C@@H]2[C@@H]([C@@H](O)C[C@@]3(C)[C@H]2CC[C@]3(O)C(=O)CO)[C@@]2(C)C=CC(=O)C=C12", "values": [
      {"measurement": "activity change, negative = inhibition", "setting": "[1]; at 25.7 µM (top of the series)", "value": "-1.2% (inactive)"},
      {"measurement": "max response", "setting": "[1]; [21]", "value": -15.5, "unit": "%"},
      {"measurement": "max response", "setting": "[1]; [22]", "value": -14.8, "unit": "%"}
    ]}
  ]
}
